This note sets out measurements from PubChem BioAssay (Tox21).

Values without a mark were called inactive. Inconclusive results are not listed. Active and inactive are the calls of the source. Unless noted, calls follow the shape of the dose curve; as a rule, active = well fitted curve in the direction sought with a large enough effect in the repeat runs; inconclusive = weak or mixed curves; inactive = no such curve, though single readings can be large; an effect the other way counts as inactive or inconclusive.

The nature of assay [1]: qHTS assay for small molecule agonists of the p53 signaling pathway (AID 651631; calls by dose curve; also: nearly all actives have a fitted effect of over 15% in size; also: potency is read from the fitted curve at half-maximal effect). In outline: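 HCT-116 cells carrying a beta-lactamase reporter under p53 response elements were dosed with compound for 16 h at 37 °C. LiveBLAzer B/G FRET substrate was then added for 2 h at room temperature, and fluorescence intensity was read to detect pathway agonism.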
(In general: Quantitative high-throughput screening tests each substance at several concentrations.)

A short description of assay [2]: qHTS assay for small molecules that induce genotoxicity in human embryonic kidney cells expressing luciferase-tagged ATAD5 (AID 651632). Also: nearly all actives have a fitted effect of over 15% in size. Also: potency is read from the fitted curve at half-maximal effect. In outline:
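Genotoxicity read-out via ATAD5-luciferase: HEK293T cells, 16 hr compound incubation at 37C, Amplite detection.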

Assay [3] in a line: qHTS assay for small molecule agonists of the p53 signaling pathway - cell viability (AID 651633; calls by dose curve;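 also: p53RE-bla HCT reporter cells with a stable beta-lactamase p53 reporter; series mostly up to about 83 µM; nearly all actives have a fitted effect of over 30% in size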). In outline:
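Viability counter-read: CellTiter-Glo luminescence (30 min, room temperature) in the same p53RE-bla plates. These plates had been exposed to compounds for 16 h at 37 C.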

A short description of assay [4]: qHTS assay for small molecules that induce genotoxicity in human embryonic kidney cells expressing luciferase-tagged ATAD5 - cell viability (AID 651634; calls by dose curve; also: nearly all actives have a fitted effect of over 25% in size). Put shortly: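 Live-cell protease activity (CellTiter-Fluor, fluorescence) indicates viability. HEK293T cells with luciferase-tagged ATAD5; 15.5 hr compound treatment at 37C.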
Assay [5] can be described thus: qHTS assay for small molecule disruptors of the mitochondrial membrane potential - cell viability (AID 720634; calls by dose curve;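 also: human HepG2 liver cancer cells; series mostly up to about 83 µM; nearly all actives have a fitted effect of over 20% in size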). In outline:
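Human hepatoma HepG2 cells were treated for 1 hr with test chemicals, then given m-MPI dye and CellTiter-Glo. Cell viability reflects luminescence proportional to cellular ATP.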

A short description of assay [6]: qHTS assay to test for compound auto fluorescence at 590 nm (red) in HepG2 cells (AID 720674). In outline: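 1 hr compound incubation on HepG2 cells, 37 C, 5% CO2; plate read ex 540 nm / em 590 nm; intensities reported as Rose Bengal sodium equivalents.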
Assay [7] in a line: qHTS assay to test for compound auto fluorescence at 535 nm (green) in HepG2 cells (AID 720675).
Assay [8] in a line: qHTS assay to test for compound auto fluorescence at 460 nm (blue) in HEK293 cells (AID 720678). Put shortly:
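After cell attachment (4-5 hr, 37C), compounds were pinned onto HEK293 monolayers in 10% dialyzed FBS medium. The blue channel (405/460 nm) was read following overnight culture. Equivalency was calculated against triamterene.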

Assay [9] is described as follows: qHTS assay to test for compound auto fluorescence at 590 nm (red) in HEK293 cells (AID 720679). Put shortly: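 Plates of HEK293 cells (10% dialyzed FBS) are treated with 23 nL compound or DMSO vehicle after a 4-5 hr attachment period, incubated overnight at 37C, and read for red fluorescence at 540/590nm.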
Assay [10] can be described thus: qHTS assay for small molecule disruptors of the mitochondrial membrane potential (AID 720635). Put shortly: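 Mitochondrial membrane potential tracked with Mito-MPS dye, red aggregates (ex 540/em 590 nm) against green monomers (ex 490/em 535 nm). Compound treatment 1 hr at 37C, dye 30 min in HepG2.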
% is scaled to controls: 0 for no effect and ±100 for the full control effect.

For `O=C(NS(=O)(=O)/C=C/c1ccccc1)c1ccc(F)cc1Cl`, the results for the Potency in assay [1] and in [2] were 21.7 µM (active) and 15.4 µM (active), respectively. In addition, the Potency result in assay [3], in assay [4] and in assay [8] was “inactive” each time. Also, the compound was classed as inactive in assay [5], in [6], in assay [7] and in assay [9].

Turning to `Nc1c(Cl)cc(Cl)cc1[N+](=O)[O-]`, the Potency result in assay [1], in assay [2], in [3], in [4] and in [8] was “inactive” throughout. In addition, the outcome in [5], in [6], in assay [7] and in assay [9] was inactive.

On to `[Cl][Nd]([Cl])[Cl]`, for which the Potency entry in [1], in assay [2], in assay [3], in assay [4] and in assay [8] was “inactive” in each case. The result in assay [5], in [6], in [7] and in assay [9] was inactive.

On to `NC(=O)c1ccccc1[N+](=O)[O-]`, for which the Potency entry in assay [1], in assay [2], in assay [3], in assay [4] and in assay [8] was “inactive” each time. For the same compound, the compound was classed as inactive in assay [5], in assay [6], in assay [7] and in [9].

In the case of `CCNc1nc(N)nc(Cl)n1`, the Potency entry in assay [1], in assay [2], in assay [3], in [4] and in assay [8] was “inactive” throughout. The call in [5], in [6], in assay [7] and in assay [9] was inactive.

For the compound `CC(C)C(=O)OCCOc1ccccc1`, the Potency entry in assay [1], in assay [2], in [3], in [4] and in assay [8] was “inactive” in each case. For the same compound, the call in assay [5], in assay [6], in [7] and in [9] was inactive.

In the case of `O=C(NC(Cc1cc(=O)[nH]c2ccccc12)C(=O)O)c1ccc(Cl)cc1` (centres undefined), the Potency result in assay [1], in assay [2], in [3], in assay [4] and in assay [8] was “inactive” each time. Further, the compound was called inactive in [5], in [6], in assay [7] and in [9].

For the compound `CC(C)(C)NCC(O)COc1cccc2c1C[C@H](O)[C@H](O)C2` (some centres undefined), the Potency result in [1], in assay [2], in assay [3] and in assay [4] was “inactive” in each case. In addition, the compound was classed as inactive in assay [5]. For the same compound, the fluorescence, relative to Rose Bengal in assay [6] is 0.0921% [at 18.6 µM]. Also, in assay [7], the fluorescence, % of fluorescein control is 0.0163% [at 18.6 µM]. Moreover, in [8], the fluorescence, % of triamterene is 0.0252% [at 18.6 µM]. Further, the fluorescence, % of fluorescent control in [9] was -0.0478% [at 18.6 µM].

In the case of `CCN(CC)C(=O)N1CCN(C)CC1`, the Potency entry in assay [1], in [2], in [3] and in assay [4] was “inactive” throughout. Besides, the call in [5] was inactive. Also, the fluorescence, relative to Rose Bengal in assay [6] is 0.12% [at 18.6 µM]. The fluorescence, % of fluorescein control in assay [7] was -0.0715% [at 18.6 µM]. The fluorescence, % of triamterene in [8] is -0.217% [at 18.6 µM]. In assay [9], the fluorescence, % of fluorescent control is 0.0039% [at 18.6 µM].

Consider `O=C(O)c1cccc(Oc2ccccc2)c1`, for which the Potency entry in assay [1], in assay [2], in assay [3], in [4] and in assay [8] was “inactive” each time. Besides, the compound was called inactive in assay [5], in [6], in assay [7] and in assay [9].

For `CC(C)CC(O)CC(C)C`, the Potency entry in [1], in assay [2], in assay [3], in assay [4] and in assay [8] was “inactive” throughout. The compound was called inactive in assay [5], in assay [6], in [7] and in assay [9].

On to `Cc1ccc(Cl)cc1N`, for which the Potency entry in [1], in assay [2], in [3], in assay [4] and in assay [8] was “inactive” in each case. Besides, the compound was called inactive in [5], in [6], in assay [7] and in assay [9].

For `CCO[Si](C)(CCCOCC1CO1)OCC` (centres undefined), the Potency entry in [1], in assay [2], in assay [3], in [4] and in [8] was “inactive” in each case. The result in assay [5], in assay [6], in assay [7] and in assay [9] was inactive.

In the case of `CC(C)N(C)C`, the Potency entry in assay [1], in assay [2], in assay [3], in assay [4] and in assay [8] was “inactive” throughout. In addition, the result in assay [5], in assay [6], in assay [7] and in assay [9] was inactive.

For `CCOCCC(=O)OCC`, the Potency entry in [1], in [2], in assay [3], in assay [4] and in [8] was “inactive” each time. Besides, the call in assay [5], in assay [6], in [7] and in assay [9] was inactive.

On to `O=C1OC[C@H](Cc2cccc(O)c2)[C@H]1Cc1cccc(O)c1`, for which the Potency entry in assay [1], in assay [2], in assay [3], in assay [4] and in [8] was “inactive” each time. The call in [5], in assay [6], in assay [7] and in assay [9] was inactive.

In the case of `Cc1ccc(N(CCO)CCO)cc1`, the Potency result in assay [1], in [2], in [3], in assay [4] and in assay [8] was “inactive” throughout. The compound was called inactive in assay [5], in assay [6], in assay [7] and in assay [9].

With `O=C(O)CCCc1c[nH]c2ccccc12`, the Potency entry in assay [1], in [2], in [3], in assay [4] and in assay [8] was “inactive” throughout. Moreover, the compound was classed as inactive in assay [5], in assay [6], in [7] and in assay [9].

As for `Cc1cn([C@H]2C[C@H](F)[C@@H](CO)O2)c(=O)[nH]c1=O`, the Potency result in assay [1], in assay [2], in assay [3], in [4], in assay [10] and in [8] was “inactive” throughout. Further, the call in assay [5], in assay [7] and in [9] was inactive.

As for `C=CC(=O)NC(C)C`, the Potency entry in [1], in assay [2], in assay [3], in [4], in assay [10] and in assay [8] was “inactive” each time. The outcome in [5], in [7] and in assay [9] was inactive.

Take `CCC(CO)(CO)[N+](=O)[O-]`: the Potency entry in assay [1], in [2], in assay [3], in assay [4] and in assay [8] was “inactive” in each case. Further, the result in assay [5], in assay [6], in [7] and in assay [9] was inactive.

As to `COC(=O)c1sccc1S(N)(=O)=O`, the Potency result in [1], in [2], in [3], in [4] and in [8] was “inactive” throughout. In addition, the result in [5], in assay [6], in assay [7] and in assay [9] was inactive.

For the compound `CCCCCCCCCCCCCCN(C)C`, the Potency entry in assay [1], in assay [2], in assay [3], in assay [4] and in assay [10] was “inactive” throughout. For the same compound, the call in assay [5] was inactive. In addition, the fluorescence, % of fluorescein control in [7] is 0.0291% [at 18.6 µM]. Moreover, the fluorescence, % of triamterene in [8] was -0.142% [at 18.6 µM]. Besides, in assay [9], the fluorescence, % of fluorescent control is 0.0361% [at 18.6 µM].

In the case of `CCCCCCC(O)CCOC(C)=O` (centres undefined), the Potency result in assay [1], in assay [2], in assay [3], in assay [4] and in assay [8] was “inactive” throughout. Besides, the outcome in [5], in [6], in assay [7] and in [9] was inactive.

Turning to `O=S(=O)(Cl)c1c(Cl)cccc1Cl`, the Potency entry in [1], in assay [2], in assay [3], in assay [4] and in assay [8] was “inactive” throughout. The outcome in assay [5], in assay [6], in assay [7] and in [9] was inactive.

For the compound `C[C@@H]1C[C@H]2[C@@H]3CCC4=CC(=O)C=C[C@]4(C)[C@@]3(F)[C@@H](O)C[C@]2(C)[C@@]1(O)C(=O)COP(=O)(O)O`, the Potency result in assay [1], in assay [2], in assay [3], in assay [4], in assay [10] and in assay [8] was “inactive” in each case. Besides, the compound was classed as inactive in [5], in [7] and in assay [9].
